Inconclusive results are not listed. Activity calls are given as the source filed them. The call rests on the fitted dose curve; in most records, active means well fitted curve in the direction sought with a large enough effect in the repeat runs; inconclusive means weak or mixed curves; inactive means no such curve, though single readings can be large; an effect the other way counts as inactive or inconclusive.
Experiments:
[1] = qHTS RealTime-Glo MT Cell Viability Assay in HepG2 cells - 40 hour (AID 1224870); further: nearly all actives have a fitted effect of over 50% in size; further: potency means the concentration at half of the fitted maximal effect
Summary of the method: (§1)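 HepG2 cells (600/well) mixed with RealTime-Glo MT reagent, settled 5 h at 37 C/5% CO2 before compound addition. Nonlytic NanoLuc luminescence from viable-cell prosubstrate reduction read repeatedly during 40 h treatment at 37 C.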

[2] = A CellTox Green Cytotoxicity Assay to monitor cytotoxicity in HEK293 cells - 40 hour (AID 1224871); further: nearly all actives have a fitted effect of over 45% in size; further: potency means the concentration at half of the fitted maximal effect
Summary of the method: (§2)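 Fluorescence from a DNA-binding dye excluded by viable cells was measured repeatedly in the same HEK293 wells (600 cells/well) during continuous compound exposure at 37 C. Each assay gives one read point: 0, 8, 16, 24, 32 or 40 h.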

[3] = qHTS RealTime-Glo MT Cell Viability Assay in HEK293 cells - 16 hour (AID 1224872); further: nearly all actives have a fitted effect of over 50% in size; further: potency means the concentration at half of the fitted maximal effect
Summary of the method: (§3)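 Assay medium contained NanoLuc luciferase plus cell-permeant prosubstrate, added with HEK293 cells at 600 cells/well. After 5 h at 37 C/5% CO2 compounds were added; plates stayed at 37 C for 40 h with serial luminescence reads.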

[4] = qHTS RealTime-Glo MT Cell Viability Assay in HepG2 cells - 8 hour (AID 1224873); further: nearly all actives have a fitted effect of over 55% in size; further: potency means the concentration at half of the fitted maximal effect
Summary of the method: as §1

[5] = qHTS RealTime-Glo MT Cell Viability Assay in HEK293 cells - 40 hour (AID 1224874); conditions: RealTime-Glo luminescence; max response: stronger effect = lower value; further: nearly all actives have a fitted effect of over 50% in size; further: potency means the concentration at half of the fitted maximal effect
Summary of the method: (§4)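 Luminescence, which tracks viable cell number through reduction of the prosubstrate to a NanoLuc substrate, was read over continuous 37 C culture. Cells (600/well) were premixed with reagent and rested 5 h before 23 nL of compound in DMSO was pinned.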

[6] = qHTS RealTime-Glo MT Cell Viability Assay in HepG2 cells - 32 hour (AID 1224877); further: nearly all actives have a fitted effect of over 55% in size
Summary of the method: (§5)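 qHTS, HepG2, 600 cells/well, RealTime-Glo (NanoLuc + prosubstrate) added with cells; 5 h preincubation; DMSO compound addition; 37 C; luminescence at 0/8/16/24/32/40 h.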

[7] = A CellTox Green Cytotoxicity Assay to monitor cytotoxicity in HepG2 cells - 24 hour (AID 1224878); further: nearly all actives have a fitted effect of over 45% in size; further: potency means the concentration at half of the fitted maximal effect
Summary of the method: (§6)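 Real-time cytotoxicity: fluorescence of a cell-impermeant cyanine dye binding DNA of dead HepG2 cells, measured repeatedly (0–40 h) during compound exposure at 37 C. Cells seeded 600/well with reagent, dosed after 5 h.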

[8] = A CellTox Green Cytotoxicity Assay to monitor cytotoxicity in HepG2 cells - 40 hour (AID 1224879); further: nearly all actives have a fitted effect of over 40% in size; further: potency means the concentration at half of the fitted maximal effect
Summary of the method: as §6

[9] = qHTS RealTime-Glo MT Cell Viability Assay in HEK293 cells - 0 hour (AID 1224880); further: top concentration of the series differs between compounds; nearly all actives have a fitted effect of over 45% in size
Summary of the method: as §4

[10] = A CellTox Green Cytotoxicity Assay to monitor cytotoxicity in HEK293 cells - 32 hour (AID 1224881); further: nearly all actives have a fitted effect of over 40% in size; further: potency means the concentration at half of the fitted maximal effect
Summary of the method: as §2

[11] = A CellTox Green Cytotoxicity Assay to monitor cytotoxicity in HepG2 cells - 0 hour (AID 1224882); further: nearly all actives have a fitted effect of over 35% in size
Summary of the method: as §6

[12] = A CellTox Green Cytotoxicity Assay to monitor cytotoxicity in HEK293 cells - 8 hour (AID 1224884); further: nearly all actives have a fitted effect of over 35% in size; further: potency means the concentration at half of the fitted maximal effect
Summary of the method: as §2

[13] = qHTS RealTime-Glo MT Cell Viability Assay in HepG2 cells - 16 hour (AID 1224885); further: nearly all actives have a fitted effect of over 50% in size; further: potency means the concentration at half of the fitted maximal effect
Summary of the method: as §5

[14] = qHTS RealTime-Glo MT Cell Viability Assay in HEK293 cells - 24 hour (AID 1224886); further: nearly all actives have a fitted effect of over 50% in size; further: potency means the concentration at half of the fitted maximal effect
Summary of the method: as §3

[15] = qHTS RealTime-Glo MT Cell Viability Assay in HEK293 cells - 8 hour (AID 1224887); further: nearly all actives have a fitted effect of over 50% in size; further: potency means the concentration at half of the fitted maximal effect
Summary of the method: as §4

[16] = A CellTox Green Cytotoxicity Assay to monitor cytotoxicity in HEK293 cells - 16 hour (AID 1224888); further: nearly all actives have a fitted effect of over 35% in size; further: potency means the concentration at half of the fitted maximal effect
Summary of the method: as §2

[17] = qHTS RealTime-Glo MT Cell Viability Assay in HepG2 cells - 0 hour (AID 1224889); further: nearly all actives have a fitted effect of over 50% in size
Summary of the method: as §5

[18] = A CellTox Green Cytotoxicity Assay to monitor cytotoxicity in HEK293 cells - 24 hour (AID 1224875); further: series mostly up to about 77 µM; nearly all actives have a fitted effect of over 45% in size
Summary of the method: as §2

[19] = A CellTox Green Cytotoxicity Assay to monitor cytotoxicity in HepG2 cells - 16 hour (AID 1224876); further: nearly all actives have a fitted effect of over 45% in size; further: potency means the concentration at half of the fitted maximal effect
Summary of the method: as §6

[20] = A CellTox Green Cytotoxicity Assay to monitor cytotoxicity in HepG2 cells - 32 hour (AID 1224883); further: nearly all actives have a fitted effect of over 50% in size; further: potency means the concentration at half of the fitted maximal effect
Summary of the method: as §6
On the % scale 0 is the no-effect control and ±100 the full control effect.

O=C1NC(=O)c2cccc3cccc1c23
inactive: Potency [1] | Potency [2] | Potency [3] | Potency [4] | max response [5] -4.43% | Potency [6] | Potency [7] | Potency [8] | Potency [9] | Potency [10] | Potency [11] | Potency [12] | Potency [13] | Potency [14] | Potency [15] | Potency [16] | Potency [17]

CC[C@H]1OC(=O)[C@H](C)[C@@H](O[C@H]2C[C@@](C)(OC)[C@@H](O)[C@H](C)O2)[C@H](C)[C@@H](O[C@@H]2O[C@H](C)C[C@H](N(C)C)[C@H]2O)[C@](C)(O)C[C@@H](C)/C(=N\OCOCCOC)[C@H](C)[C@@H](O)[C@]1(C)O
inactive: Potency [1] | Potency [2] | Potency [4] | max response [5] -15% | Potency [18] | Potency [19] | Potency [6] | Potency [7] | Potency [8] | Potency [9] | Potency [10] | Potency [11] | Potency [20] | Potency [12] | Potency [13] | Potency [14] | Potency [16] | Potency [17]

CCC(=O)OCc1ccc(OC)cc1
inactive: Potency [1] | Potency [2] | Potency [3] | Potency [4] | max response [5] 0.878% | Potency [6] | Potency [8] | Potency [9] | Potency [10] | Potency [20] | Potency [13] | Potency [14] | Potency [15] | Potency [16] | Potency [17]

CCSC(=O)N(CC)CC
inactive: Potency [1] | Potency [2] | Potency [4] | max response [5] 0.524% | Potency [18] | Potency [19] | Potency [6] | Potency [7] | Potency [8] | Potency [9] | Potency [10] | Potency [20] | Potency [13] | Potency [14] | Potency [16] | Potency [17]

CC[C@H]1OC(=O)[C@H](C)[C@@H](O[C@H]2C[C@@](C)(OC)[C@@H](O)[C@H](C)O2)[C@H](C)[C@@H](O[C@@H]2O[C@H](C)C[C@H](N(C)C)[C@H]2O)[C@](C)(O)C[C@@H](C)CN(C)[C@H](C)[C@@H](O)[C@]1(C)O
inactive: Potency [1] | Potency [2] | Potency [3] | Potency [4] | Potency [19] | Potency [6] | Potency [7] | Potency [8] | Potency [9] | Potency [10] | Potency [20] | Potency [12] | Potency [14] | Potency [16] | Potency [17]

COc1ccc(C)cc1
inactive: Potency [1] | Potency [2] | Potency [4] | max response [5] 9.25% | Potency [18] | Potency [6] | Potency [7] | Potency [8] | Potency [9] | Potency [10] | Potency [11] | Potency [12] | Potency [13] | Potency [14] | Potency [15] | Potency [16] | Potency [17]

O=c1[nH][nH]c(=O)c2cc([N+](=O)[O-])ccc12
inactive: Potency [1] | Potency [2] | Potency [4] | max response [5] -11.6% | Potency [18] | Potency [19] | Potency [6] | Potency [7] | Potency [8] | Potency [9] | Potency [10] | Potency [11] | Potency [12] | Potency [13] | Potency [14] | Potency [15] | Potency [16] | Potency [17]

N[C@@H](Cc1cc(I)c(O)c(I)c1)C(=O)O
inactive: Potency [1] | Potency [2] | Potency [4] | max response [5] 3.01% | Potency [18] | Potency [19] | Potency [6] | Potency [7] | Potency [8] | Potency [9] | Potency [10] | Potency [11] | Potency [20] | Potency [12] | Potency [13] | Potency [14] | Potency [15] | Potency [16] | Potency [17]

Cc1c[nH]c2ccccc12
inactive: Potency [1] | Potency [2] | Potency [4] | max response [5] 17.2% | Potency [18] | Potency [19] | Potency [6] | Potency [8] | Potency [9] | Potency [10] | Potency [11] | Potency [20] | Potency [12] | Potency [14] | Potency [15] | Potency [16] | Potency [17]

O=c1[nH]c2cc(C(F)(F)F)c(N3CCOCC3)cc2n(CP(=O)(O)O)c1=O
inactive: Potency [1] | Potency [2] | Potency [4] | max response [5] 8.28% | Potency [18] | Potency [19] | Potency [6] | Potency [7] | Potency [8] | Potency [9] | Potency [10] | Potency [11] | Potency [20] | Potency [12] | Potency [13] | Potency [14] | Potency [15] | Potency [16] | Potency [17]

CC(O)Cn1cnc2c1c(=O)n(C)c(=O)n2C (centres undefined)
inactive: Potency [1] | Potency [2] | Potency [4] | max response [5] 5.1% | Potency [18] | Potency [19] | Potency [6] | Potency [7] | Potency [8] | Potency [9] | Potency [10] | Potency [11] | Potency [20] | Potency [14] | Potency [15] | Potency [16] | Potency [17]

O[C@@H](CNC[C@H](O)[C@H]1CCc2cc(F)ccc2O1)[C@@H]1CCc2cc(F)ccc2O1
active: Potency [1] 15.1 µM | Potency [2] 26.8 µM | Potency [3] 19 µM | Potency [4] 21.3 µM | Potency [5] 19 µM | Potency [19] 16.9 µM | Potency [7] 10.7 µM | Potency [8] 10.7 µM | Potency [10] 26.8 µM | Potency [20] 10.7 µM | Potency [12] 23.9 µM | Potency [13] 21.3 µM | Potency [14] 19 µM | Potency [15] 21.3 µM | Potency [16] 26.8 µM
inactive: Potency [11]
